# Measured values taken from PubChem BioAssay (NCATS).
# Inconclusive results are not listed. The source made the active and inactive calls. Unless noted, calls follow the shape of the dose curve; as a rule, active = well fitted curve in the direction sought with a large enough effect; inconclusive = small, poorly fitted or top-dose-only effect, or another doubt; inactive = no such curve, though single readings can be large; an effect the other way counts as inactive or inconclusive.
# What was measured:
# [1] = biological target: Lysosomal acid glucosylceramidase (Homo sapiens) (UniProt P04062); test: Glucocerebrosidase-p2 (AID 348; in the data active = potency below about 10 µM; also: potency is read from the fitted curve at half-maximal effect); conditions: purified GBA, blue fluorogenic substrate, 40 min
# Outline: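 Compounds titrated from 0.6 nM upwards against 0.2 nM enzyme in pH 5.9 citric acid/KH2PO4, taurocholate, tween-20; blue fluorogenic substrate 80 uM, 40 min room temperature, stopped and read Ex 365/Em 440 for AC50.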
# [2] = AP1 Signaling Pathway (AID 357; active = well fitted curve in either direction with a large enough effect, not every such curve was filed as active;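 also: ME-180 reporter cells stimulated with EGF at its EC50 level; % is scaled to controls: 0 for no effect and ±100 for the full control effect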); conditions: ME-180 AP-1-bla reporter, EGF-induced, beta-lactamase ratio, 5 h; at 7.69 µM (top of the series) unless noted
# Outline: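 In this screen, ME-180 cells in Opti-MEM with 0.5% dialyzed FBS received EC50 EGF and compound titrations for 5 h. AP-1 reporter beta-lactamase was detected via CCF4 ratio, giving AC50 for positive and negative modulators.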
# [3] = biological target: Cytochrome P450 1A2 (Homo sapiens) (UniProt P05177); test: p450-cyp1a2 (AID 410; calls by dose curve; also: potency is read from the fitted curve at half-maximal effect); conditions: recombinant CYP1A2, luciferin-ME demethylation, luminescence; series mostly up to 57 µM
# Outline: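 Human CYP1A2 (20nM) demethylated Luciferin-ME at its Km (100uM) in 100mM KPO4. After 10 min compound preincubation, NADPH regeneration ran the reaction 60 min at room temperature. Luciferin was read by luminescence, normalized to 57 uM furafylline.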
# [4] = biological target: Glucocorticoid receptor (Homo sapiens) (UniProt P04150); test: GR-GFP Redistribution (AID 450;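 active = compounds whose dose series gives a full or clear partial fitted curve of increased nuclear translocation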; also: potency is read from the fitted curve at half-maximal effect); conditions: U2OS GR-GFP nuclear translocation, laser cytometry, 2 h
# [5] = biological target: Glucocorticoid receptor (Homo sapiens) (UniProt P04150); test: GR-EFC Redistribution (AID 451; calls by dose curve; also: potency is read from the fitted curve at half-maximal effect); conditions: CHO-K1 GR-EFC translocation, beta-gal luminescence, 2 h
# Outline: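 CHO-K1 cells expressing nuclear EA and GR-ED fragments of b-gal; compounds titrated up to 46 uM final, 2 h at 37 C. GR nuclear translocation read as complemented b-gal luminescence after 1 h RT detection.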
# [6] = biological target: 3',5'-cyclic-AMP phosphodiesterase 4B (Homo sapiens) (UniProt Q07343); test: qHTS Assay for Inhibitors of PDE-IV (AID 607; active = well fitted activation curve with a large enough effect in the main read-out, with a control signal flat, not every such curve was filed as active; also: % of control where 0% means no effect); conditions: HEK293 ACTOne CNG channel cells, membrane potential fluorescence; series mostly up to 22.9 µM
# Outline: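 Live HEK293 cells with a modified cyclic nucleotide-gated (CNG) channel report intracellular cAMP via membrane-potential dye fluorescence (ex 535/em 590 nm). Endogenous PDE-IV was targeted. Compounds were tested at up to 22.9 uM final; RO 20-1724 100 uM served as control.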
# [7] = biological target: Cytochrome P450 3A4 (Homo sapiens) (UniProt P08684); test: qHTS Assay for Inhibitors and Substrates of Cytochrome P450 3A4 (AID 884); conditions: recombinant CYP3A4, Luciferin-PPXE luminescence; series mostly up to 57.1 µM; also: potency is read from the fitted curve at half-maximal effect; nearly all actives have a fitted effect of over 50% in size
# Outline: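 20 nM human CYP3A4 with 25 uM Luciferin-PPXE (at KM) in 200 mM KPO4, preincubated 10 min with compound; NADPH regeneration started a 60 min RT reaction. Luciferin detected by luminescence, normalized to 57 uM ketoconazole as full inhibition.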
# [8] = biological target: Cytochrome P450 3A4 (Homo sapiens) (UniProt P08684); test: qHTS Assay for Activators of Cytochrome P450 3A4 (AID 885); conditions: recombinant CYP3A4, Luciferin-PPXE luminescence, 60 min; series mostly up to 57.1 µM; also: nearly all actives have a fitted effect of over 65% in size
# Outline: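 Quantitative HTS format: compounds preincubated with 20nM human CYP3A4 and Luciferin-PPXE substrate at KM, reaction started by NADPH regeneration, stopped after 60 min, luciferase luminescence read 20 min later.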
# [9] = biological target: Cytochrome P450 2C19 (Homo sapiens) (UniProt P33261); test: qHTS Assay for Inhibitors and Substrates of Cytochrome P450 2C19 (AID 899); conditions: recombinant CYP2C19, luciferin-H EGE luminescence; series mostly up to 57.1 µM; also: potency is read from the fitted curve at half-maximal effect; nearly all actives have a fitted effect of over 60% in size
# Outline: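 Luminescent read-out of luciferin formed from Luciferin-H EGE (10uM, equal to KM). Enzyme 5nM in 50mM KPO4; compound added, 10 min at 37C, then NADPH regenerating system for 60 min at 37C. Full inhibition defined by 57uM ketoconazole.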
# [10] = qHTS Assay for Identification of Small Molecule Agonists for Hypoxia Response Element Signaling Pathway (AID 914; active = well fitted activation curve with a large enough effect in the signal ratio, with a control signal flat, not every such curve was filed as active; the % refers to the signal ratio; also: potency is read from the fitted curve at half-maximal effect; as to activation: % of control where 0% means no effect); conditions: ME-180 HRE-bla reporter, beta-lactamase ratio, CoCl2, 17 h; activation: stronger effect = higher value
# Outline: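 In Opti-MEM containing 0.5% dialyzed FBS and 10 mM HEPES, ME-180 HRE-bla cells received a compound titration and EC50 CoCl2. They were incubated 17 hours, then CCF4-loaded 2.5 hours at room temperature before ratio reading.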
# [11] = qHTS Assay for Lipid Storage Modulators (AID 1519; calls by dose curve); conditions: Drosophila S3 cells, BODIPY lipid droplet/cell ratio, laser cytometry, cells loaded with oleic acid; for activity change, negative = inhibition: at 57.5 µM (top of the series)
# Outline: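 Cells seeded at 5,000 per well were treated with compounds over a concentration series and loaded with oleic acid (400 uM, as added). Lipid droplet fluorescence (488 nm excitation, 500-530 nm channel) was read by laser-scanning cytometry and normalized to 20 uM Triacsin C.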
# [12] = biological target: Dual specificity protein kinase CLK4 (Homo sapiens) (UniProt Q9HAZ1); test: qHTS Assay for Inhibitors of CDC-like Kinase 4 (ADP-FP Assay) (AID 1795); conditions: Transcreener ADP fluorescence polarization; series mostly up to 50 µM; also: nearly all actives have a fitted effect of over 60% in size; also: potency is read from the fitted curve at half-maximal effect
# Outline: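 Kinase activity was followed as ADP output, converted from fluorescence polarization with a calibration curve. Reactions ran one hour at low ATP (1 uM) with RS peptide substrate.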
# [13] = biological target: Ubiquitin carboxyl-terminal hydrolase 1 (Homo sapiens) (UniProt O94782); test: Inhibitors of USP1/UAF1: Pilot qHTS (AID 504865); conditions: purified USP1/UAF1, Ub-rhodamine cleavage fluorescence; series mostly up to 54.9 µM;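 also: rhodamine fluorescence freed from ubiquitin-rhodamine substrate followed over time; top concentration of the series differs between compounds; % is scaled to controls: 0 for no effect and ±100 for the full control effect; nearly all actives have a fitted effect of over 35% in size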
# Outline: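 Enzyme-free wells gave the negative control, while test wells held 1nM USP1/UAF1 preincubated with compound for 15 min at room temperature. Ub-Rho at 150nM final started the reaction, and fluorescence at 480/540 nm was recorded kinetically.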
# [14] = Primary qHTS for small molecule stabilizers of the endoplasmic reticulum resident proteome: Secreted ER Calcium Modulated Protein (SERCaMP) assay (AID 1508630); conditions: SH-SY5Y GLuc-SERCaMP (Gaussia luciferase released on ER calcium loss) secretion, thapsigargin, luminescence; series mostly up to 38.4 µM; also: % is scaled to controls: 0 for no effect and ±100 for the full control effect
# Outline: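 GLuc-SERCaMP-expressing SH-SY5Y cells, pretreated 16 h with compound, are challenged with thapsigargin to empty ER calcium stores; after 4 h, coelenterazine is added directly to the medium and luminescence is imaged.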
# [15] = NFAT Signaling Pathway (AID 444; active = well fitted curve in either direction with a large enough effect, not every such curve was filed as active;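 also: carbachol stimulus at about its EC50 of 1 µM final; % is scaled to controls: 0 for no effect and ±100 for the full control effect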); conditions: Jurkat NFAT-bla M1, carbachol, beta-lactamase ratio, 5 h; at 7.69 µM (top of the series) unless noted
# Outline: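 Jurkat cells with NFAT-driven β-lactamase reporter and co-expressed M1 receptor, stimulated with carbachol (final 1 uM, ~EC50), compound titration, 5 h at 37 °C. CCF4 loaded 1 h at RT; 460/530 nm ratio gave %activity and AC50.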
# [16] = Stat Signaling Pathway (AID 446; active = well fitted curve in either direction with a large enough effect, not every such curve was filed as active;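 also: ME-180 cervical cancer cells given 40 pM IL-6 alongside compound; SIE-controlled beta-lactamase reporter measured as 460/530 nm FRET emission ratio; % is scaled to controls: 0 for no effect and ±100 for the full control effect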); conditions: ME-180 (cervical carcinoma) SIE beta-lactamase reporter, IL-6 stimulated, 5 h; at 7.69 µM (top of the series) unless noted
# Outline: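 IL-6/STAT signaling read in ME-180 cells via an SIE beta-lactamase reporter. Stimulus was 40 pM IL-6 (its AC50) for 5 hrs, so both activation and inhibition register.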
# [17] = biological target: Mitogen-activated protein kinase 10 (Mus musculus) (UniProt Q61831); test: JNK3 AlphaScreen Assay (AID 530; active = well fitted curve in either direction with a large enough effect, not every such curve was filed as active); conditions: JNK3 lysate, c-Jun phosphorylation; series mostly up to 57.1 µM
# Outline: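 qHTS format: compounds tested as titrations against IL-1beta/TNF-alpha-activated HepG2 lysate JNK3 with biotin-GST-cJun substrate and 10 uM ATP at room temperature. Loss of anti-phospho-cJun AlphaScreen signal indicates inhibition.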
# [18] = Confirmation and Secondary Assay for Modulators of Hemoglobin Beta Chain Splicing at IVS2 654 locus (AID 910); conditions: HeLa EGFP-654 splicing reporter, GFP fluorescence, 48 h; series mostly up to 38.3 µM;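 also: HeLa cells stably carrying EGFP split by mutant beta-globin IVS2-654 intron; % of control where 0% means no effect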
# Outline: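 HeLa cells stably expressing EGFP interrupted by β-globin IVS2-654 intron, seeded overnight in Opti-MEM/2% FCS, then treated 2 days at 37 °C. Restored splicing read as total peak GFP intensity per well by laser scanning cytometry (488 nm excitation, 500–520 nm emission); 500 nM antisense PNA as control.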
# [19] = Confirmation and Secondary Assay for Modulators of Hemoglobin Beta Chain Splicing at IVS2 705 locus (AID 930); conditions: HeLa EGFP-705 splicing reporter, GFP fluorescence, 48 h; series mostly up to 38.3 µM;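 also: HeLa cells stably expressing the EGFP-705 splicing reporter; GFP fluorescence per well restored by corrected splicing of the IVS2-705 intron in EGFP; % of control where 0% means no effect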
# Outline: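 Per-well GFP, captured at 1 x 8 µm resolution with 488 nm excitation, served as the read-out for HeLa EGFP-705 cells incubated 2 days with test compound versus DMSO.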
# [20] = measured here: cell count channel max response
# [21] = measured here: lipid channel max response
# Cytochrome P450 3A4 (Homo sapiens), sequence (P08684 whole entry, looked up): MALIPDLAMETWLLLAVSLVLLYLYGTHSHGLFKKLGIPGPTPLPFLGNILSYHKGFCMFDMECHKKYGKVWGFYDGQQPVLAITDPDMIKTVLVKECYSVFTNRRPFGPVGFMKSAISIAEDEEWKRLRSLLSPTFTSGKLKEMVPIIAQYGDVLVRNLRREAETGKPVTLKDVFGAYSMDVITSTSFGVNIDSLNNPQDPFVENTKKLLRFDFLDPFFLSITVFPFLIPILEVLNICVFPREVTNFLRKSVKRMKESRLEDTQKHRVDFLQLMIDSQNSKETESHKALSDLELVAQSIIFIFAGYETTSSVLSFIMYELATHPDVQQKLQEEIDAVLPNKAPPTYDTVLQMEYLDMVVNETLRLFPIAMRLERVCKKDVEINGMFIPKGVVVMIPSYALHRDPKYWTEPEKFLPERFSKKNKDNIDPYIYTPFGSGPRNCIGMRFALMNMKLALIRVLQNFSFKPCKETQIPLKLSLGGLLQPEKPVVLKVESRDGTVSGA
# 3',5'-cyclic-AMP phosphodiesterase 4B (Homo sapiens), sequence (Q07343 whole entry, looked up): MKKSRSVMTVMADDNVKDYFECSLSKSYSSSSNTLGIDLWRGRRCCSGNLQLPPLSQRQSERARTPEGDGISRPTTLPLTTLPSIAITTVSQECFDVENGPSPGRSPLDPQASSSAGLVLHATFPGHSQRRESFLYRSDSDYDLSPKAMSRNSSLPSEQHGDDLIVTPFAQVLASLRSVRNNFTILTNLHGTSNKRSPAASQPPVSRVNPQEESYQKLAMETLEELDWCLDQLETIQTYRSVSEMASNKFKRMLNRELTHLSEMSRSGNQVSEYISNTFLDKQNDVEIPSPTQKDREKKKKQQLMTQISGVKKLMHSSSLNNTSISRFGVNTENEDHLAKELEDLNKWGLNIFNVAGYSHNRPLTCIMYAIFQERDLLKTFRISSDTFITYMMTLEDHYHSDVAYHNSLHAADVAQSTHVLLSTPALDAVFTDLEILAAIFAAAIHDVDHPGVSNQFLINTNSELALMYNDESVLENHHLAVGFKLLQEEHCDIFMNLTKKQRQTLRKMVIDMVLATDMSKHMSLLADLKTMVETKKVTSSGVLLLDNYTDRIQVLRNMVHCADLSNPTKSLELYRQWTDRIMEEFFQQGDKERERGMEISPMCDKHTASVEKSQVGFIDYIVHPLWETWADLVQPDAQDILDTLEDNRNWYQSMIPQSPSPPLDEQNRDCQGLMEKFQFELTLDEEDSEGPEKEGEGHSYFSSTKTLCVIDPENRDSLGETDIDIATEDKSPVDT
# Glucocorticoid receptor (Homo sapiens), sequence (P04150 whole entry, looked up, the tested form may be a part): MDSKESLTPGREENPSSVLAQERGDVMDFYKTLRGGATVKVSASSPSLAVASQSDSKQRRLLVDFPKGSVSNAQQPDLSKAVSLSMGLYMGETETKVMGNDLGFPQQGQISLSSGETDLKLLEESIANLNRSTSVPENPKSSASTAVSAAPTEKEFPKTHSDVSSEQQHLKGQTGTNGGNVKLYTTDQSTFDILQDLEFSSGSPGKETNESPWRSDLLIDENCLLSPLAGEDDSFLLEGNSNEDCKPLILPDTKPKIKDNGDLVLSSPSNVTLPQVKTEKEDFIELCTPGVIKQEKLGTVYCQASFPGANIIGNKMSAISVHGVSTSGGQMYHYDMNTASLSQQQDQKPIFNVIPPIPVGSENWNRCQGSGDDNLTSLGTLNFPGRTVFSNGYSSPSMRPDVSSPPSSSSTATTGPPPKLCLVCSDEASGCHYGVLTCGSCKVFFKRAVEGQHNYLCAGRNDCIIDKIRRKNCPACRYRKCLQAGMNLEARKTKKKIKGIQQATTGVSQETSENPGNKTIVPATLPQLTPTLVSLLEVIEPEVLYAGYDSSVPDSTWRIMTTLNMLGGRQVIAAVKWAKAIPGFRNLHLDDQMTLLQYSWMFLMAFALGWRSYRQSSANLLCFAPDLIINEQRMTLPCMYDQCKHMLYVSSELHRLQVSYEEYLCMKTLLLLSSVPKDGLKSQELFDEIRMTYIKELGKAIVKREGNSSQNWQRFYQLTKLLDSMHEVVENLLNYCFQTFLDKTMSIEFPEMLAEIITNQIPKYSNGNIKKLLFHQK
# Ubiquitin carboxyl-terminal hydrolase 1 (Homo sapiens), sequence (O94782 whole entry, looked up): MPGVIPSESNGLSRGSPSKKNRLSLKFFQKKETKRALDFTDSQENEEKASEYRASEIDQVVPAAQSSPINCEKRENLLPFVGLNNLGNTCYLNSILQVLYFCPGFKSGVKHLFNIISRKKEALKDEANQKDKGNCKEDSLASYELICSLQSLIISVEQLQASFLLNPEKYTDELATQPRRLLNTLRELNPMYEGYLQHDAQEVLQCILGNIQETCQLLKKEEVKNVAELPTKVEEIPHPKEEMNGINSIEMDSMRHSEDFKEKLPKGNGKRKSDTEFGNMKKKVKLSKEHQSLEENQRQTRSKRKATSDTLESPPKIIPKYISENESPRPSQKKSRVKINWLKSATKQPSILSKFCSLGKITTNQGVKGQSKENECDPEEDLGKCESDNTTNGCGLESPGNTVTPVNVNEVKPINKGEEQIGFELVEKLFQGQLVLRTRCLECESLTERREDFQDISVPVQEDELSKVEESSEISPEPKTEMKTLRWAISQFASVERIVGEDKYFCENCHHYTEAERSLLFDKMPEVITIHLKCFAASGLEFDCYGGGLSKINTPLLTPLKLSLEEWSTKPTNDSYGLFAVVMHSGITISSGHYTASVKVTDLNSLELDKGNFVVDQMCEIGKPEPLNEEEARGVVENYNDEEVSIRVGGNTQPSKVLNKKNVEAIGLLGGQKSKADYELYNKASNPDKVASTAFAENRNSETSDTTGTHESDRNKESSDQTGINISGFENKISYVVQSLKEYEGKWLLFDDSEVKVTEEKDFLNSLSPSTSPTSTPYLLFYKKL
# Dual specificity protein kinase CLK4 (Homo sapiens), sequence (Q9HAZ1 whole entry, looked up): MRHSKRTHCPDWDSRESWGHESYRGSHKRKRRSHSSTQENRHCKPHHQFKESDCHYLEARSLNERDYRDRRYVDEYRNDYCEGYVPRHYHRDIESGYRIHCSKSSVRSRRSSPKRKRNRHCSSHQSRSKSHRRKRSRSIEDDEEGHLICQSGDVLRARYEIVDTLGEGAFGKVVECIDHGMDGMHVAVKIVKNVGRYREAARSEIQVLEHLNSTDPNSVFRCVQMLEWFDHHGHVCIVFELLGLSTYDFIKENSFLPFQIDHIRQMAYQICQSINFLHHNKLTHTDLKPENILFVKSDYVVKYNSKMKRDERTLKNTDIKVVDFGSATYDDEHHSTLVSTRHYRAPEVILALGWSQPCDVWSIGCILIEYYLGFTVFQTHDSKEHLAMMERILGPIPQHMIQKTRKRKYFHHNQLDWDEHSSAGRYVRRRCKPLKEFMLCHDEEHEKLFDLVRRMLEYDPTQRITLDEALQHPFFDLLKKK
# Lysosomal acid glucosylceramidase (Homo sapiens), sequence (P04062 whole entry, looked up): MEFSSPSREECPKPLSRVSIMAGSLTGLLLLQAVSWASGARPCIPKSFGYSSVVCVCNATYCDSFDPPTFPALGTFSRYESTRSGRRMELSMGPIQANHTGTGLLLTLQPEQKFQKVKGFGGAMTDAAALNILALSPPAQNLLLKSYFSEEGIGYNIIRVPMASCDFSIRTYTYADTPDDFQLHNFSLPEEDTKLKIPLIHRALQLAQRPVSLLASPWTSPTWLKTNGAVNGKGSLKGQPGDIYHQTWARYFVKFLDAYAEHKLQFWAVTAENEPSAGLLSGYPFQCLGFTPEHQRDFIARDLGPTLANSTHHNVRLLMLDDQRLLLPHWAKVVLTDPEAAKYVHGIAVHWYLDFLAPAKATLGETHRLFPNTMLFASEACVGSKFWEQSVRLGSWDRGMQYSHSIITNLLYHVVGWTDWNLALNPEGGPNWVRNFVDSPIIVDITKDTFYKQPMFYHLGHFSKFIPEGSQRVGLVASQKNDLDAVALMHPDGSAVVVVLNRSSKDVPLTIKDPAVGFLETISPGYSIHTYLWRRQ
# Cytochrome P450 2C19 (Homo sapiens), sequence (P33261 whole entry, looked up): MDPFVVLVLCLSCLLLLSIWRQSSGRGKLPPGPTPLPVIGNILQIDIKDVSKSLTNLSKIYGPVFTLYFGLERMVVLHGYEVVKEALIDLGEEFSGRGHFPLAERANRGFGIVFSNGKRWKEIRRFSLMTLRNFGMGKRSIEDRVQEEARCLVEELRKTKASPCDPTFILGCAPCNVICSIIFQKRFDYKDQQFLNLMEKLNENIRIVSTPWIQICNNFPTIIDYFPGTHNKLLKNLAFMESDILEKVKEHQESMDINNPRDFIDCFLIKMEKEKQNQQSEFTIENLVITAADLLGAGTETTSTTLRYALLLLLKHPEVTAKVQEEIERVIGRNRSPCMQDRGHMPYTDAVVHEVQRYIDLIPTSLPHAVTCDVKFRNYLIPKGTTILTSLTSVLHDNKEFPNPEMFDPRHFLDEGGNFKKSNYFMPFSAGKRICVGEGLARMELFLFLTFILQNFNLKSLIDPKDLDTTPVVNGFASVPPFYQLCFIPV
# Cytochrome P450 1A2 (Homo sapiens), sequence (P05177 whole entry, looked up): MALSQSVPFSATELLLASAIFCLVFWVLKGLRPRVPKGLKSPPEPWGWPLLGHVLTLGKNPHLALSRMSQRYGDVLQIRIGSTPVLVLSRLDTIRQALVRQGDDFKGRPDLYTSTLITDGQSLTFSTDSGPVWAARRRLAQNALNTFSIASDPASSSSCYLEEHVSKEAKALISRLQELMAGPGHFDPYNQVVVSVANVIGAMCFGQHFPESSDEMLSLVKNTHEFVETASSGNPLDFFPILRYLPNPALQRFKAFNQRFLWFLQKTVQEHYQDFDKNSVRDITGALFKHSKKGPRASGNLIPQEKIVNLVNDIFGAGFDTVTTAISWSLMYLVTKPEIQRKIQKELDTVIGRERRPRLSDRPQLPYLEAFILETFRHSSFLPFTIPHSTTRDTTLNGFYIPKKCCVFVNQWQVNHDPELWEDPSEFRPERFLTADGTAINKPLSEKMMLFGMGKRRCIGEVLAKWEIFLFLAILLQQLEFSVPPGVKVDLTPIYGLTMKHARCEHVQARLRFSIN
smiles,measurement,setting,value
Cc1noc(C)c1-c1ccc2ncnc(NCc3cccnc3)c2c1,Potency,[1],> 11.4 µM (inactive)
same,"activity change, negative = inhibition",[2],26.4% (inactive)
same,Potency,[3],0.316 µM (active)
same,Potency,[4],> 46 µM (inactive)
same,Potency,[5],> 46 µM (inactive)
same,Potency,[6],inactive
same,Potency,[7],2.51 µM (active)
same,Potency,[8],inactive
same,Potency,[9],0.02 µM (active)
same,Potency,[10],3.16 µM (active)
same,"activity change, negative = inhibition",[11],-3.3% (inactive)
same,max response,[11]; [20],10.5%
same,max response,[11]; [21],6%
same,Potency,[12],0.794 µM (active)
same,Potency,[13],inactive
same,Potency,[14],inactive
CN(C)c1ncc2ncc(=O)n(C[C@H]3CCCO3)c2n1,"activity change, negative = inhibition",[2],-16.4% (inactive)
same,"activity change, negative = inhibition",[15],-6.33% (inactive)
same,"activity, negative = inhibition",[16],-10.5% (inactive)
same,Potency,[4],> 9.22 µM (inactive)
same,Potency,[5],> 46 µM (inactive)
same,outcome,[17],inactive
same,Potency,[6],inactive
same,"activity change, negative = inhibition",[11],5.33% (inactive)
same,max response,[11]; [20],-7.9%
same,max response,[11]; [21],-4.59%
same,Potency,[12],inactive
same,Potency,[13],inactive
same,Potency,[14],inactive
COc1ccc(CNc2cc(-c3ccccc3Cl)ncn2)c(OC)c1,Potency,[1],> 11.4 µM (inactive)
same,"activity change, negative = inhibition",[2],-3.31% (inactive)
same,"activity change, negative = inhibition",[15],-0.814% (inactive)
same,"activity, negative = inhibition",[16],7.16% (inactive)
same,Potency,[4],> 46 µM (inactive)
same,Potency,[5],> 46 µM (inactive)
same,outcome,[17],inactive
same,Potency,[7],6.31 µM (active)
same,Potency,[8],inactive
same,Potency,[9],2 µM (active)
same,"activity change, negative = inhibition",[11],5.7% (inactive)
same,max response,[11]; [20],19.5%
same,max response,[11]; [21],25%
same,Potency,[12],inactive
same,Potency,[14],inactive
COc1cccc(-c2cncnc2-n2ccnc2)c1,Potency,[1],> 11.4 µM (inactive)
same,"activity change, negative = inhibition",[2],3.37% (inactive)
same,Potency,[3],0.1 µM (active)
same,"activity change, negative = inhibition",[15],-0.356% (inactive)
same,"activity, negative = inhibition",[16],-1.78% (inactive)
same,Potency,[4],> 46 µM (inactive)
same,Potency,[5],> 46 µM (inactive)
same,outcome,[17],inactive
same,Potency,[6],inactive
same,Potency,[8],inactive
same,Potency,[9],0.631 µM (active)
same,outcome,[18],inactive
same,outcome,[19],inactive
same,"activity change, negative = inhibition",[11],7.42% (inactive)
same,max response,[11]; [20],-2.24%
same,max response,[11]; [21],4.82%
same,Potency,[13],inactive
same,Potency,[14],inactive
COc1ccccc1CNc1ncncc1-c1cccc(C#N)c1,Potency,[1],> 11.4 µM (inactive)
same,"activity change, negative = inhibition",[2],-6.51% (inactive)
same,Potency,[3],10 µM (active)
same,"activity change, negative = inhibition",[15],-5.86% (inactive)
same,"activity, negative = inhibition",[16],-0.225% (inactive)
same,Potency,[4],> 46 µM (inactive)
same,Potency,[5],> 46 µM (inactive)
same,outcome,[17],inactive
same,Potency,[6],inactive
same,Potency,[8],inactive
same,Potency,[9],3.16 µM (active)
same,outcome,[18],inactive
same,activation,[10],-9.43% (inactive)
same,outcome,[19],inactive
same,"activity change, negative = inhibition",[11],6.39% (inactive)
same,max response,[11]; [20],-8.3%
same,max response,[11]; [21],8.29%
same,Potency,[13],inactive
same,Potency,[14],inactive
